In paper PMC4336329 (PLoS ONE, 2015):
The campaign covered roughly 310,000 compounds. About 14,000 (4.5%) showed an effect of 50% or more. Effects have a minus sign here. Only a selection was taken, and strong results are over-represented in it overall.

Biological target: human ether-à-go-go-related gene (hERG) potassium channel (human, UniProt Q12809)
Assay: primary screen, population patch clamp on CHO cells stably expressing hERG; higher = less effect of the substance
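Further: peak tail current of the secondary pulse compared with the same well before compound.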

human ether-à-go-go-related gene (hERG) potassium channel, sequence (Q12809 whole entry, looked up): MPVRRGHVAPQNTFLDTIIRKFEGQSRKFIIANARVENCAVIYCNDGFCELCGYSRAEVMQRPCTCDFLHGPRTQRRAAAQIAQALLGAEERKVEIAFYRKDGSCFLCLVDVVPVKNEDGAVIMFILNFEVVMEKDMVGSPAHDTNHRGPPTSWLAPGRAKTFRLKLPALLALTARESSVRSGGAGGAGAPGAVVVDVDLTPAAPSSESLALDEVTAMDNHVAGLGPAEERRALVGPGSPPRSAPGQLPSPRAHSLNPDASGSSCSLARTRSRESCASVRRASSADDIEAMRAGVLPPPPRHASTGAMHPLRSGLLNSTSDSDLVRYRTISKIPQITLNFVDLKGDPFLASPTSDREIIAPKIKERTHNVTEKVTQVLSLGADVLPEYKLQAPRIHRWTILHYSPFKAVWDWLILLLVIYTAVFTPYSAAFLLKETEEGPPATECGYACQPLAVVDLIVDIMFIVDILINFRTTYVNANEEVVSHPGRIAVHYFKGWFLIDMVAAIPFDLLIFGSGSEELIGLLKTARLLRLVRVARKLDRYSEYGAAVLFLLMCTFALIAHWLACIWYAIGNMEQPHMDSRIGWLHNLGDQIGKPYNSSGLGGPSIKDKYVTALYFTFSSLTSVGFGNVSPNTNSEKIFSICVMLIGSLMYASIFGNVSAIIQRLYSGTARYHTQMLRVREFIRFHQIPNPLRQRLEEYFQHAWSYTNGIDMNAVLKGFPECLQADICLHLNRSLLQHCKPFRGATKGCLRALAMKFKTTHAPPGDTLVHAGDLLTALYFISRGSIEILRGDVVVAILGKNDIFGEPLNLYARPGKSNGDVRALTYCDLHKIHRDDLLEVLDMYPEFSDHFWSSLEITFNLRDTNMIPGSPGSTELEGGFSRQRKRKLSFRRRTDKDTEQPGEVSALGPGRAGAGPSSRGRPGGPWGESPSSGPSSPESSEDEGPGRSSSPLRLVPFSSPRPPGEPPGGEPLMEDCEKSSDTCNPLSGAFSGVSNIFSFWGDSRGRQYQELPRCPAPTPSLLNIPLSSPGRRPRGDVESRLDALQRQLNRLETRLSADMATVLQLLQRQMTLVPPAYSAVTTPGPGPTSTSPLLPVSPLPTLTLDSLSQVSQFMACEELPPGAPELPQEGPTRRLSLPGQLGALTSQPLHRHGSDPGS

| SMILES | hERG current change (%, negative = inhibition) at 10uM |
| --- | --- |
| O=C(NCc1ccccn1)c1ccc(NS(=O)(=O)c2cccc(Cl)c2)cc1 | 7.73% |
| COc1ccc(-c2nnc(CSc3nc4ccccc4c(=O)n3C)o2)cc1OC | -4.89% |
| Cc1c(OCC(=O)N2CCC(C(N)=O)CC2)ccc2c3c(c(=O)oc12)CCC3 | 7.25% |
| O=C(CS(=O)(=O)c1ccccc1)Nc1nc(-c2ccccc2)cs1 | -51.9% |
| CC(=O)Nc1nnc(SCC(=O)N2C(C)CCCC2C)s1 (stereo not drawn) | 12.9% |
| Cc1cccc(NC(=O)[C@@H](NC(=O)[C@@H]2Cc3ccccc3CN2)C(C)C)c1 | -62.4% |
| O=C(NCCCN1CCCC1=O)c1ccc(OC(F)(F)F)cc1 | -0.372% |
| Cc1c(Br)c([N+](=O)[O-])nn1CC(=O)N1CCN(C23CC4CC(CC(C4)C2)C3)CC1 | -38.1% |
| O=C(NCC(=O)N1CCCC(C(F)(F)F)C1)c1ccc2ccccc2c1 (stereo not drawn) | -11.3% |
| CCOC(=O)c1c(-c2ccccc2)oc2cc(Br)c(O)cc12 | 3.65% |
| CC(CNC(=O)c1ccc(OC2CCN(Cc3ccccn3)CC2)cc1)c1ccccc1 (stereo not drawn) | -76.5% |
| CCN(CC)C(=O)c1ccc2c(=O)n(CCOC)c(=S)[nH]c2c1 | -7.02% |
| O=C1CC2(CCN(C(=O)COc3ccccc3)CC2)Oc2ccccc21 | -67.4% |
| CN(Cc1cnn(C)c1)C(=O)C1CCC(=O)N(Cc2ccc(Cl)cc2)C1 (stereo not drawn) | -9.64% |
| COc1ccc(CCN2CN(S(=O)(=O)c3ccccc3)c3nc4ccccc4nc32)cc1OC | -0.784% |
| COc1ccc(-c2[nH]ncc2Oc2ccccc2OC)c(O)c1 | -11.3% |
| COc1ccc(CCNC(=O)[C@@H](NC(=O)N2CCn3c2nc2ccccc23)C(C)C)cc1OC | -14.3% |
| Clc1ccc(-c2nc3ccncc3[nH]2)cc1 | -17.3% |
| CC(=O)Nc1ccc(NC(=O)C2CCCN2C(=O)NC2CCCCC2)cc1 (stereo not drawn) | 12.5% |
| CCc1nnc(NC(=O)CCC(=O)NC2CC2)s1 | -50.5% |
| O=C(N/N=C/c1cc([N+](=O)[O-])ccc1O)c1cccc(N2CCCC2=O)c1 | 3.22% |
| CCOc1ccc2nc(NC(=O)CN3CCC(n4nnc5cc(F)ccc54)CC3)sc2c1 | -40.1% |
| O=C(NCc1cccnc1)c1ccc(NC(=O)c2ccc([N+](=O)[O-])cc2)cc1 | 9.09% |
| COc1ccc2c(C)c(CCC(=O)N3C[C@H]4C[C@@H](C3)c3cccc(=O)n3C4)c(=O)oc2c1 | -34.9% |

| SMILES | hERG current change (%, negative = inhibition) at 10uM |
| --- | --- |
| Cc1ccc(CN2CCC(c3cc(-c4ccc(Cl)cc4)n[nH]3)CC2)cc1 | -78.8% |
| CCCCc1nc2ccccc2n1Cc1nnc2n1-c1ccccc1SC2 | -63% |
| O=P(O)(OCc1ccccc1)OCc1ccccc1 | 12.1% |
| Cn1c(=O)[nH]c(=O)c2c1nc(Br)n2CCSc1nc2ccccc2o1 | -1.02% |
| Nc1c(C(=O)c2ccccc2)sc2nsc(SCCN3CCOCC3)c12 | 18.1% |
| COc1ccc(C2=NOC3(CC(=O)N(c4ccc(C)cc4)C3=O)C2)c(OC)c1 (stereo not drawn) | 4.08% |
| Cc1cc(C)nc(SCC(=O)NN)n1 | 21.1% |
| O=C(CNC(=O)c1ccccc1)N/N=C/C=C/c1ccccc1 | -1.96% |
| CCCC/C=C1\CCc2c([nH]c3ccccc23)C1=O | 10.1% |
| COc1cc(/C=C(\C#N)C(=O)Nc2cccc(C(=O)O)c2)ccc1OCc1ccc(F)cc1 | 22.6% |
| CC1CCN(CC(O)COc2ccc(OCC(O)CN3CCC(C)CC3)cc2)CC1 (stereo not drawn) | 3.84% |
| CCC1CCCN1Cn1cnc2c([nH]c3ccc(Cl)cc32)c1=O (stereo not drawn) | -71.5% |
| COCCn1c(C)cc(C(=O)CSc2nnnn2C2CCCC2)c1C | -69% |
| Cc1ccc(N=Cc2ccc(O)cc2O)cc1F | 20.6% |
| Cc1ccc(N2CC(C(=O)NCCc3ccc(S(N)(=O)=O)cc3)CC2=O)cc1 (stereo not drawn) | 22.5% |
| CCOCCCn1c(=NC(=O)c2ccco2)c(C(=O)OCC)cc2c(=O)n3cccc(C)c3nc21 | -74% |
| CN(Cc1nccn1C)C(=O)c1ccc(OC2CCN(CCc3ccccc3)CC2)cc1 | -38.3% |
| CC(=O)NS(=O)(=O)c1ccc(NC(=O)c2ccc(NC(=O)c3cccs3)cc2)cc1 | 2.48% |
| Cc1ccc(CNC(=O)c2ccc(Cn3cc(-c4ccc(C)cc4)nc3-c3ccncc3)cc2)cc1 | 5.94% |
| Cc1c(C(=O)OC(C)CCN(C)C)oc2ccccc12.Cl (stereo not drawn) | -42.8% |
| COc1ccc(SC[C@H](Cc2ccccc2)N2CCN(C)CCC2=O)cc1 | -52.2% |
| COc1cccc(C(=O)NC(=S)N2CCN(c3ccc(C(F)(F)F)cc3[N+](=O)[O-])CC2)c1 | 1.6% |
| COc1cc(NS(C)(=O)=O)c(OC)cc1NC(=O)c1ccccc1 | -9.96% |
| CN(C)c1ccnc(N(Cc2ccccc2)Cc2ccccc2)c1C#N.Cl | -6.74% |

| SMILES | hERG current change (%, negative = inhibition) at 10uM |
| --- | --- |
| COc1ccc(C(=O)c2ccccc2Cl)cc1 | -34.5% |
| COc1ccc(OC)c(NC(=O)CSc2nnc(C)n2Cc2ccccc2)c1 | -23.5% |
| CCC(CC)N1CCN(CCc2ccccc2)C(CCO)C1 (stereo not drawn) | -19% |
| COc1cccc(-n2c(CN3CCN(c4ccccn4)CC3)nc3ccc([N+](=O)[O-])cc3c2=O)c1 | -40% |
| CCCCn1c(N)c(N(CCOC)C(=O)C2CC(=O)N(c3cccc(SC)c3)C2)c(=O)[nH]c1=O (stereo not drawn) | 14.4% |
| Cc1cc(C(=O)OCC(=O)NCc2ccc3c(c2)OCO3)c2ccccc2n1 | -27.5% |
| Cc1c(C)c2ccc(OC(C)C(=O)NC3CC(C)(C)NC(C)(C)C3)cc2oc1=O (stereo not drawn) | 7.7% |
| C=C(C)COc1ccc2c(C)c(CCC(=O)N3C[C@H]4C[C@@H](C3)c3cccc(=O)n3C4)c(=O)oc2c1 | -60.4% |
| COc1ccccc1CCCNC(=O)C1CCC(=O)N(CCc2cccc(F)c2)C1 (stereo not drawn) | -19.1% |
| CC(=O)c1cc(F)ccc1OCC(=O)N1CCN(c2ccc(F)cc2)CC1 | -58.2% |
| Cc1cc(C)n(-c2ccc(Cl)c(C(=O)OCC(=O)N3CCCCC3C)n2)n1 (stereo not drawn) | -4.12% |
| CCOc1ccc(NC(=S)NC(C)C(c2ccccc2)N2CCN(C)CC2)cc1 (stereo not drawn) | -58.5% |
| Nc1c(N2CCCC2)c2ccccc2oc1=O | 2.82% |
| CC(=O)c1cccc(NC(=O)N2C3CCCC2CC(NC(=O)C2CC2)C3)c1 (stereo not drawn) | 17.2% |
| O=C(CN(Cc1ccc(Br)cc1)S(=O)(=O)c1ccccc1)NCc1ccncc1 | -68.8% |
| CS(=O)(=O)NCCCNc1ccc(C(F)(F)F)cc1[N+](=O)[O-] | -35.1% |
| O=c1c2[nH]c3ccc(F)cc3c2ncn1CCN1CCN(Cc2ccccc2)CC1 | -63.2% |
| CC(=O)Nc1ccccc1C(=O)OCc1ccccc1F | 3.58% |
| CCOc1ccc2nc(N(CCN(C)C)C(=O)c3ccc4ccccc4c3)sc2c1.Cl | 4.67% |
| CC12CC[C@H]3[C@@H](CCC4(O)C[C@H](O)CCC34/C=N/NC(=O)c3ccccc3Cl)C1(O)CCC2C1=CC(=O)OC1 (stereo partly drawn) | 9.69% |
| O=C1c2oc3ccc(Br)cc3c(=O)c2C(c2cccc(F)c2)N1CCO (stereo not drawn) | -1.34% |
| C=CCc1cc(C=O)cc(OCC)c1OCc1ccc(Cl)cc1 | 31.4% |
| CCn1c2c(c3cc(C(=O)O)ccc31)CCCC2=O | 18.5% |
| Nc1c(Cl)cc(C(=O)c2c3ccccc3[n+]([O-])n2CCC[NH3+])cc1Cl.[Cl-] | -20.9% |

| SMILES | hERG current change (%, negative = inhibition) at 10uM |
| --- | --- |
| Cc1cc(/C(O)=C2\C(=O)C(=O)N(CCN(C)C)C2c2ccncc2)ccc1OCc1ccccc1 (stereo not drawn) | 3.21% |
| COc1ccccc1NS(=O)(=O)c1ccc(C(=O)NCC(c2ccccc2OC)N(C)C)cc1 (stereo not drawn) | -0.121% |
| Cc1ccccc1OS(=O)(=O)c1cn(C)c(=O)n(C)c1=O | 11.4% |
| CCn1cc(C(=O)NCc2ccco2)c(=O)c2cc(F)c(N3CCN(C(=O)c4ccco4)CC3)cc21 | -26.4% |
| COc1cc2nc(SCC(=O)c3ccc(Br)cc3)n3nc(C)nc3c2cc1OC | -17.7% |
| Cc1occc1-c1nc(-c2ccncc2)no1 | -10.4% |
| c1ccc(N2CCN(c3nnc(Cc4cccnc4)c4ccccc34)CC2)nc1 | -50.1% |
| O=C(c1cc(COc2ccccc2)on1)N1CCCC(OCc2cccnc2)C1 (stereo not drawn) | -16.6% |
| c1ccc(CNc2ncnc3sc4c(c23)CCCC4)nc1 | -27.4% |
| COc1ccccc1CN1C[C@@H]2C[C@@H](c3ccc(C)cc3)N3CCC[C@@]23C1=O | -43.6% |
| O=C(c1ccccc1NS(=O)(=O)c1ccc(F)cc1)N1CCCCC1 | -4.35% |
| Cc1ccc2c(c1)[C@@H]1CN(C)CC[C@@H]1N2C(=O)Nc1cccc(C(F)(F)F)c1 | -38.5% |
| NC(=O)CSc1nnc(-c2cccs2)n1-c1ccccc1 | 10.2% |
| CCCCNC(=O)C1CCN(Cc2ccc(OCc3ccccc3)cc2)CC1.O=C(O)C(=O)O | -71.7% |
| CCn1cc([N+](=O)[O-])c(C(=O)Nc2ccc3c(c2)OCCO3)n1 | -9.69% |
| COc1ccc2cc(CN(C(=O)Nc3ccccc3OC)C3CCCC3)c(=O)[nH]c2c1 | -46.9% |
| COc1cc(C(=O)CSc2nncn2C)cc(OC)c1OC | 6.63% |
| COc1ccc(-c2cc(C)no2)cc1S(=O)(=O)NCCCN1CCCCCC1 | -17.4% |
| Cc1ccc(C(C)NC(=O)Cc2cccs2)c(C)c1 (stereo not drawn) | -9.26% |
| Nc1nc(SCC(=O)NCCCN2CCOCC2)nc2sc3c(c12)CCC3 | -9.2% |
| Cc1cccc(CN(C)CCc2ccccn2)c1 | -15.3% |
